PglD DTNB: inhibitors of Campylobacter jejuni PglD acetyltransferase; purified PglD enzyme, DTNB colorimetric CoA detection; inhibition, % at 12.5 µM; 360,000 compounds, 0.098% hits; in the data active means inhibition above about 16%, passing the limit was not always enough
Rtt109 Vps75: C. albicans Rtt109 histone acetyltransferase inhibition; inhibition, % at 34.9 µM; AID 540336; 330,000 compounds, 0.16% hits; Q5AAJ8; purified Rtt109/Vps75, ThioGlo CoA-SH fluorescence, 4 h;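 active means inhibition of at least 50% in every replicate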
Target sequence (Q5AAJ8 whole entry, looked up): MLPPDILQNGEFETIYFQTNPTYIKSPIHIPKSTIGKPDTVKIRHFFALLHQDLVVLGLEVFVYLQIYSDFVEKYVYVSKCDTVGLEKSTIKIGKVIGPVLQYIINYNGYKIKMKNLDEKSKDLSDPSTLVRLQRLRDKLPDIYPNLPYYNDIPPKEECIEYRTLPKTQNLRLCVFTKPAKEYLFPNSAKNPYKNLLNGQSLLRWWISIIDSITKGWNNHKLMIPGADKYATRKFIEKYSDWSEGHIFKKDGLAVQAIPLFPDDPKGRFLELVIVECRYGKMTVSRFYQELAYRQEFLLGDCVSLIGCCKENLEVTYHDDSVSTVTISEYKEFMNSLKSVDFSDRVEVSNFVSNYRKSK
DENV2 CPE rescue: DENV2-induced cell death inhibition; DENV2-infected cells, cytopathic effect rescue, plate reader; CPE inhibition, % at 9.99 µM; 350,000 compounds, 1.7% hits; AID 651640; in the data active means CPE inhibition above about 20%, passing the limit was not always enough; tested in BHK-21 cells;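 further: 0% = median of neutral control wells and 100% = median of positive control wells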
Glyco luc inh: blocks N-linked glycosylation in D54 reporter cells; D54 ERlucT glycosylation luciferase reporter, 24 h; percent of 100 nM tunicamycin response; reporter increase, % at 12.5 µM; 360,000 compounds, 0.23% hits;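 active means mean luciferase reporter signal, scaled so untreated is 0 and the glycosylation-blocking control 100, at or above a set limit in every replicate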;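 further: luciferase carries N-glycosylation sites so blocking glycosylation raises the light; 0% = median of neutral control wells and 100% = median of 100 nM tunicamycin wells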
* marks the source's active call; other numbers are inactive results; nt = not tested or not shown. The entries come from a sample that favours hits as a whole.

SMILES | PglD DTNB | Rtt109 Vps75 | DENV2 CPE rescue | Glyco luc inh
C[C@@H]1CN([C@H](C)CO)C(=O)c2cc(NC(=O)Cn3cnnn3)ccc2O[C@H]1CN(C)Cc1ccc(C(F)(F)F)cc1 | -10.6 | nt | 12.6 | nt
CCCCCCN1C[C@H](n2cc(-c3ccc(F)cc3)nn2)[C@@H](O)C[C@@H]1c1ccccc1 | -3.5 | nt | 92.7* | -0.4
Cn1cc(C(CC(=O)O)C(=O)O)c2ccccc21 (stereo not drawn) | 0.1 | -2.6 | -17.0 | -0.8
COc1cccc(OC)c1-c1cnc(NC(C)=O)cn1 | 4.7 | nt | 23.9* | 2.4
CC(C)NC(=O)N(C)C[C@H]1Oc2c(NC(=O)Nc3ccc(C(F)(F)F)cc3)cccc2C(=O)N([C@@H](C)CO)C[C@@H]1C | 2.7 | nt | 15.3 | nt
O=C(C[C@H]1CC[C@@H](NC(=O)CN2CCOCC2)[C@@H](CO)O1)NCCc1ccncc1 | 1.7 | nt | 12.1 | nt
C[C@@H]1CN([C@@H](C)CO)C(=O)Cc2cc(NS(=O)(=O)c3ccc(Cl)cc3)ccc2O[C@@H]1CN(C)C(=O)Nc1ccccc1 | 0.7 | nt | -1.3 | nt
O=C(C[C@@H]1CC[C@H]2[C@@H](COC[C@H](O)CN2C(=O)c2ccc(F)cc2)O1)Nc1ccc(-c2ccccc2)cc1 | -2.6 | nt | 4.1 | nt
C/C(=N/NC(=O)CCC(=O)Nc1cccc(Cl)c1)c1ccc(C)cc1 | nt | -0.8 | 27.6* | 0.7
O=c1c2ccccc2sn1-c1cc(S(=O)(=O)N2CCOCC2)ccc1N1CCOCC1 | -3.2 | 121.9* | nt | 2.2
COc1ccc(C(=O)C[C@@H]2OC[C@H](C)N2S(=O)(=O)c2ccc(C)cc2)cc1OC | nt | nt | 56.9* | nt
CCCc1nnc(NC(=O)CN2C(=O)c3ccccc3C2=O)s1 | 7.9 | 3.2 | nt | -0.7
COc1ccc(Nc2c3ccccc3nc3ccccc23)cc1 | 0.1 | 3.2 | -27.8 | 41.9*
COc1ccc(S(=O)(=O)Nc2ccc3c(c2)C(=O)N([C@H](C)CO)C[C@@H](C)[C@H](CN(C)S(=O)(=O)c2ccc(F)cc2)O3)cc1 | -1.6 | nt | 25.3* | nt
Cc1noc(C)c1S(=O)(=O)Nc1ccc2c(c1)C(=O)N([C@@H](C)CO)C[C@H](C)[C@H](CN(C)C(=O)Nc1ccccc1)O2 | -0.9 | nt | -11.0 | nt
C[C@H](CO)N1C[C@H](C)[C@@H](CN(C)Cc2ccc(C(=O)O)cc2)Oc2c(NC(=O)Nc3ccccc3)cccc2C1=O | -5.0 | nt | 30.3* | nt
CO[C@H]1CN(C)C(=O)c2cc(C#N)ccc2OC[C@H]2O[C@@H](CC[C@H]2OC)CCN(C)C(=O)[C@H]1C | -1.8 | nt | -2.4 | nt
CC(=O)c1ccccc1OCC(O)CN1CCN(CCN2C(=O)c3cccc4cccc(c34)C2=O)CC1 (stereo not drawn) | nt | 8.9 | -0.1 | 11.6
C[C@H]1CN([C@@H](C)CO)C(=O)c2cc(NC(=O)c3ccncc3)ccc2O[C@H]1CN(C)S(=O)(=O)c1ccc(Cl)cc1 | 3.7 | nt | 18.7 | nt
C[C@@H]1CCCCO[C@@H](CN(C)C)[C@H](C)CN([C@H](C)CO)C(=O)c2cc(NC(=O)Nc3ccc(F)cc3)ccc2O1 | 1.7 | nt | 2.7 | nt
C[C@H]1CN([C@@H](C)CO)C(=O)c2cccc(NC(=O)C3CCCCC3)c2O[C@@H]1CN(C)Cc1ccc(C(=O)O)cc1 | -0.1 | nt | -4.2 | nt
O=C(N[C@H]1CC[C@H](CCNS(=O)(=O)c2ccc(Cl)cc2)O[C@H]1CO)c1cccc(F)c1 | 0.7 | nt | 54.5* | nt
CC(C)C#Cc1cnc2c(c1)C(=O)N([C@@H](C)CO)C[C@H](C)[C@H](CN(C)C(=O)Nc1ccccc1)O2 | -2.2 | nt | 5.8 | nt
COc1ccc(CCNC(=O)C2CC3Cn4c(nc5cc(Cl)c(Cl)cc54)C3N2C)cc1 (stereo not drawn) | 5.5 | -5.6 | -3.9 | 2.0
O=C(Nc1ccccc1F)N1C[C@H]2[C@@H](c3ccccc31)[C@@H](CO)N2C(=O)C1CCCCC1 | -1.1 | nt | 60.9* | nt
C[C@H](CO)N1C[C@H](C)[C@@H](CN(C)C(=O)c2ccccn2)Oc2ncc(-c3ccccc3F)cc2C1=O | -0.8 | nt | 20.8* | nt
O=S1(=O)CCO[C@H]2Cc3ccccc3[C@H]2N1Cc1ccc(Cl)cc1 | 0.4 | -26.4 | 85.2* | 4.9
CN(C)CC(=O)N1[C@H](CO)[C@@H](c2ccccc2)C12CN(C(=O)c1ccccc1)C2 | nt | nt | 81.0* | nt
C[C@@H]1CCCCO[C@H](CN(C)Cc2ccc(Cl)c(Cl)c2)[C@@H](C)CN([C@H](C)CO)C(=O)c2cc(NS(=O)(=O)c3ccccc3)ccc2O1 | 2.3 | nt | 32.1* | nt
N#C[C@@H]1[C@H](c2ccc(C#Cc3ccccc3F)cc2)[C@H](CO)N1C(=O)C1CCCC1 | nt | nt | -8.1 | nt

Source: PubChem BioAssay
